According to PubChem BioAssay (NCATS):
Several values for one entry are separate records, joined by “and”; a condition that tells them apart may be missing. Identical values can stand only once. Inconclusive results are not listed. A call without a number means that no potency is given here. Unmarked numbers belong to inactive results. Activity calls are given as the source filed them. Calls follow the shape of the dose curve; as a rule, active = well fitted cell-killing curve with a large enough effect; inconclusive = small, poorly fitted or top-dose-only effect, or effect the other way; inactive = no such curve, though single readings can be large or run the other way.

Key:
[1] = Viability qHTS for spleen associated tyrosine kinase inhibitor (SYKi) naive MV4-11 cells (AID 1963823); conditions: MV4-11 AML viability, CellTiter-Glo luminescence, 72 h; series mostly up to 45 µM; also: nearly all actives have a fitted effect of over 40% in size
Outline: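 Viability of MV4-11 AML cells lacking prior SYK inhibitor exposure is scored by CellTiter-Glo luminescence following 72 hr compound incubation at 37 C, 5% CO2, seeded at 500 cells per well.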

[2] = Viability qHTS for spleen associated tyrosine kinase inhibitor (SYKi) drug resistant MV4-11 cells (AID 1963824); conditions: SYKi-resistant MV4-11 viability, CellTiter-Glo, 72 h; series mostly up to 45 µM; also: nearly all actives have a fitted effect of over 35% in size
Outline: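 CellTiter-Glo luminescence, read 10 min after reagent addition, reports viability after a 72 hr compound exposure. Cells are an MV4-11 line made resistant to SYK inhibition, seeded at 500 per well onto compound-containing plates.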
Potency is read from the fitted curve at half-maximal effect.

CC1=C2C(=O)C=C(CO)C2C2OC(=O)C(CS(=O)(=O)O)C2C(OC(=O)Cc2ccc(O)cc2)C1 (stereo unspecified)
Potency [1]: inactive | Potency [2]: inactive

CCC(C)C(=O)O[C@H]1[C@@H](O[C@H]2O[C@H](CO)[C@@H](O)[C@H](O)[C@H]2O)O[C@H](CO)[C@@H](O)[C@@H]1O (stereo partly specified)
Potency [1]: inactive | Potency [2]: inactive

CCc1c(Cl)c(O)c(Cl)c(O)c1C(=O)O[C@H]1[C@H](O)[C@H](OC)[C@H](OC/C2=C\C=C\C[C@H](O)/C(C)=C\[C@H](CC)[C@@H](O[C@@H]3OC(C)(C)[C@@H](OC(=O)C(C)C)[C@H](O)[C@@H]3O)/C(C)=C/C(C)=C/C[C@@H]([C@@H](C)O)OC2=O)O[C@@H]1C
Potency [1]: 7090 nM (active) | Potency [2]: 3.99 µM (active)

COc1cc(C(=O)NC2CCN(C)CC2)c(F)cc1Nc1ncc2c(n1)N(C1CCCC1)CC(F)(F)C(=O)N2C
Potency [1]: 20.6 nM (active) | Potency [2]: 0.0092 µM (active)

O=C(/C=C/c1ccccc1)OC[C@H]1O[C@@H](OC(=O)c2cc(O)c(O)c(O)c2)[C@H](O)[C@@H](O)[C@@H]1O
Potency [1]: inactive | Potency [2]: inactive

CC(C)(C)c1cc(Br)cc([C@H](CC(=O)O)NC(=O)CNC(=O)c2cc(O)cc(NC3=NCC(O)CN3)c2)c1 (stereo partly specified)
Potency [1]: inactive | Potency [2]: inactive

C=C1C(=O)O[C@@H]2C[C@@H](C)[C@]34C[C@]5(C(=O)O[C@H]6CC(C)=C([C@H](C)CCCO)[C@H](OC(=O)C(C)CC)[C@H]65)[C@@H](C(C)=C3C[C@@H]12)[C@H]4OC(C)=O (stereo partly specified)
Potency [1]: 3060 nM (active) | Potency [2]: 2.43 µM (active)

C=C1C(=O)OC2C=C(C)CC/C=C(\CO)CC(O)C12 (stereo unspecified)
Potency [1]: 10300 nM (active) | Potency [2]: 11.6 µM (active)

Cc1ccc(C(C)C)c(O[C@@H]2O[C@H](CO)[C@@H](O)[C@H](O)[C@H]2O)c1
Potency [1]: inactive | Potency [2]: inactive

CCOc1nc2cccc(C(=O)OCc3oc(=O)oc3C)c2n1Cc1ccc(-c2ccccc2-c2noc(O)n2)cc1
Potency [1]: inactive | Potency [2]: inactive

CS(=O)(=O)NCC1CCC(Nc2nc3c(s2)CCSc2ccccc2-3)CC1 (stereo unspecified)
Potency [1]: 2310 nM (active) | Potency [2]: 4.61 µM (active)

COc1ccc(Oc2c(Cl)cnn(-c3cc(C)cc(C)c3)c2=O)cc1
Potency [1]: 2310 nM (active) | Potency [2]: 2.06 µM (active)

C=C[C@H]1C(O[C@@H]2O[C@H](CO)[C@@H](O)[C@H](O)[C@H]2O)OC=C2C(=O)N3CCc4c([nH]c5ccccc45)[C@H]3C[C@H]21 (stereo partly specified)
Potency [1]: inactive | Potency [2]: inactive

N#Cc1cc([N+](=O)[O-])c2sc(C(N)=O)[n+]([O-])c2c1
Potency [1]: 1840 nM (active) | Potency [2]: 1.64 µM (active)

C[C@@]12C[C@]3(O)O[C@H](O1)[C@]1(COC(=O)c4ccccc4)[C@H]3C[C@@]12O[C@@H]1O[C@H](COC(=O)c2ccccc2)[C@@H](O)[C@H](O)[C@H]1O
Potency [1]: inactive | Potency [2]: inactive

COc1cc2c(cc1O)CC[C@@H]1[C@@H]2CC[C@]2(C)[C@@H](O)CC[C@@H]12
Potency [1]: 833 nM (active) | Potency [2]: 0.934 µM (active)

OCC1=CC[C@@H]2C=CO[C@@H](O[C@@H]3O[C@H](CO)[C@@H](O)[C@H](O)[C@H]3O)[C@H]12
Potency [1]: inactive | Potency [2]: inactive

CC(=O)O[C@H]1[C@H](O[C@H]2CC[C@]34C[C@]35CC[C@]3(C)[C@@H]([C@@]6(C)CC[C@@H](C(C)(C)O)O6)[C@@H](O)C[C@@]3(C)[C@@H]5C[C@H](O[C@@H]3O[C@H](CO)[C@@H](O)[C@H](O)[C@H]3O)[C@H]4C2(C)C)OC[C@@H](OC(C)=O)[C@@H]1O
Potency [1]: inactive | Potency [2]: inactive

CC(C)(O)C1CC=C(C(=O)OC[C@H]2O[C@@H](OC(=O)C3=CCC(C(C)(C)O)CC3)[C@H](O)[C@@H](O)[C@@H]2O)CC1 (stereo partly specified)
Potency [1]: inactive | Potency [2]: inactive

CC(=O)O[C@@H]1[C@H](O[C@@H]2OC[C@](O)(CO)[C@H]2O)[C@@H](O[C@@H]2O[C@@H](C)[C@H](O)[C@@H](O[C@@H]3O[C@H](CO)[C@@H](O)[C@H](O)[C@H]3O)[C@H]2O)[C@H](OC(=O)[C@]23CCC(C)(C)C[C@H]2C2=CCC4[C@@]5(C)C[C@H](O)[C@H](O[C@@H]6O[C@H](C(=O)O)[C@@H](O)[C@H](O)[C@H]6O)[C@@](C)(C(=O)O)C5CC[C@@]4(C)[C@]2(C)CC3)O[C@@H]1C (stereo partly specified)
viability (% of control) [1]: 95.7% [at 9.25 µM] | viability, % of control [2]: 95.1% [at 9.25 µM]

C=C(C)[C@@H](C)[C@H]1O[C@]23C[C@]4(CO2)C(CCC2[C@@]5(C)CC[C@H](O[C@@H]6OC[C@H](O)[C@H](O[C@@H]7O[C@H](CO)[C@@H](O)[C@H](O)[C@H]7O)[C@H]6O[C@@H]6O[C@@H](CO)[C@H](O)[C@H]6O)C(C)(C)C5CC[C@]24C)C3[C@@](C)(O)[C@@H]1OC(C)=O (stereo partly specified)
viability (% of control) [1]: 73.4% [at 9.25 µM] | viability, % of control [2]: 92.6% [at 9.25 µM]

C=C1[C@@H]2CC[C@@]3(C)[C@H](c4ccoc4)OC(=O)C[C@]13O[C@H]1CC(=O)C(C)(C)[C@H](CC(=O)OC)[C@]12C
Potency [1]: inactive | Potency [2]: inactive

CCN(Cc1cccnc1)C(=O)CN(c1ccc(OC)nc1)S(=O)(=O)c1ccccc1C
Potency [1]: inactive | Potency [2]: inactive

CN(C)C/C=C/C(=O)Nc1cc2c(Nc3ccc(F)c(Cl)c3)ncnc2cc1OC1CCOC1 (stereo unspecified)
Potency [1]: 1160 nM (active) | Potency [2]: 1.3 µM (active)

CC1CC(O)C2(C)C(C(=O)O)=CCCC2C1(C)CCc1ccoc1 (stereo unspecified)
Potency [1]: inactive | Potency [2]: inactive

C=C(C(=O)O)C1CCC2(C)CCC(O)C(=C)C2C1 (stereo unspecified)
Potency [1]: inactive | Potency [2]: inactive

CCC(C)/C=C(C)/C=C/C1=CC2=C(Cl)C(=O)C(C)(OC(C)=O)C(=O)C2=CN1CCCCC(N)C(=O)O (stereo unspecified)
Potency [1]: inactive | Potency [2]: inactive

CC#CC(=O)N1CC[C@@H](n2c(=O)n(-c3ccc(Oc4ccccc4)cc3)c3c(N)ncnc32)C1
Potency [1]: 7420 nM (active) | Potency [2]: 8.33 µM (active)

C[C@@H]1O[C@@H](OC(=O)Cc2ccccc2)[C@H](O)[C@H](O)[C@H]1O
Potency [1]: inactive | Potency [2]: inactive

C=C1C2(C)CC3C4(C)C=CC(=O)OC(C)(C)C4CCC3(C)C1(C(=O)OC)C(=O)C(C)(O)C2=O (stereo unspecified)
Potency [1]: inactive | Potency [2]: 0.224 µM (active)

C[C@]1(O)CC[C@@H]2C(C(=O)O)=CO[C@@H](O[C@@H]3O[C@H](CO)[C@@H](O)[C@H](O)[C@H]3O)[C@@H]21
Potency [1]: inactive | Potency [2]: inactive

CC1=C2CC3C(CCC3(C)O)C(C)(O)CC2OC1=O (stereo unspecified)
Potency [1]: inactive | Potency [2]: inactive

COc1cc2c(cc1OC(C)C)[C@H](c1ccc(Cl)cc1)N(c1ccc(N(C)CC3CCC(N4CCN(C)C(=O)C4)CC3)cc1)C(=O)C2 (stereo partly specified)
Potency [1]: 11800 nM (active) | Potency [2]: 9.2 µM (active) and 8.33 µM (active)

COC(=O)CC1(O)C(=O)Nc2ccccc21 (stereo unspecified)
Potency [1]: inactive | Potency [2]: inactive

CC1(C)C(=O)N2c3ccccc3C(O)(CC(C(=O)O)n3cnc4ccccc4c3=O)C2N1O (stereo unspecified)
Potency [1]: inactive | Potency [2]: 0.252 µM (active)

CSCC1OC(n2cnc3c(=O)[nH]cnc32)C(O)C1O (stereo unspecified)
Potency [1]: inactive | Potency [2]: inactive

C=C1CC[C@@H]2[C@](C)(CO)[C@H](O)CC[C@@]2(C)[C@@H]1C/C=C1/C(=O)OC[C@@H]1O
Potency [1]: 4530 nM (active) | Potency [2]: 3.21 µM (active)

O=C1C[C@]23C=CCN4CCC5c6cc7c(cc6N1[C@@]5(CC2)C43)OCO7 (stereo partly specified)
Potency [1]: 10100 nM (active) | Potency [2]: 14.3 µM (active)

CC(=O)c1c(C)cc(O[C@@H]2O[C@H](CO)[C@@H](O)[C@H](O)[C@H]2O)cc1O
Potency [1]: inactive | Potency [2]: inactive

CCN=C1N[C@@H]2[C@@H](O)[C@H](O)[C@@H](CO)O[C@@H]2S1
Potency [1]: inactive | Potency [2]: inactive

CC(=O)O[C@H]1CC[C@@]2(CI)C(=CC[C@@H]3[C@@H]2CC[C@]2(C)[C@@H]([C@H](C)CCCC(C)C)CC[C@@H]32)C1
viability (% of control) [1]: 88.4% [at 9.25 µM] | viability, % of control [2]: 83% [at 9.25 µM]

Nc1ncnc2c1c(-c1ccc(Oc3ccccc3)cc1)nn2[C@@H]1CCCNC1
Potency [1]: 206 nM (active) | Potency [2]: 0.259 µM (active)

COC(=O)C1=COC(O[C@@H]2O[C@H](CO[C@@H]3O[C@H](COC(=O)/C=C\c4ccc(O)cc4)[C@@H](O)[C@H](O)[C@H]3O)[C@@H](O)[C@H](O)[C@H]2O)C2C(CO)=CCC12 (stereo partly specified)
Potency [1]: inactive | Potency [2]: inactive

CC(C)=CCC[C@](C)(O[C@@H]1O[C@H](CO)[C@@H](O)[C@H](O)[C@H]1O)[C@H]1CC[C@]2(C)[C@@H]1[C@H](O)CC1[C@@]3(C)CC[C@H](O)C(C)(C)C3[C@@H](O[C@@H]3O[C@H](CO)[C@@H](O)[C@H](O)[C@H]3O[C@@H]3OC[C@@H](O)[C@H](O)[C@H]3O)C[C@]12C (stereo partly specified)
viability (% of control) [1]: 84.7% [at 9.25 µM] | viability, % of control [2]: 84.8% [at 9.25 µM]

C=CC(C)(C)C12C=C(OC)C(=O)N3C(C(C)C)C(=O)NC31N(OC)c1ccccc12 (stereo unspecified)
Potency [1]: inactive | Potency [2]: 7.09 µM (active)

CC(=O)O[C@@H]1[C@H](O[C@@H]2O[C@H](CO)[C@@H](O)[C@H](O)[C@H]2O)[C@@H](O[C@@H]2O[C@@H](C)[C@H](O)[C@@H](O[C@@H]3O[C@H](CO)[C@@H](O)[C@H](O)[C@H]3O)[C@H]2O)[C@H](OC(=O)[C@]23CCC(C)(C)C[C@H]2C2=CCC4[C@@]5(C)C[C@H](O)[C@H](O[C@@H]6O[C@H](C(=O)O)[C@@H](O)[C@H](O)[C@H]6O)[C@@](C)(C(=O)O)C5CC[C@@]4(C)[C@]2(C)CC3)O[C@@H]1C (stereo partly specified)
viability (% of control) [1]: 81.2% [at 9.25 µM] | viability, % of control [2]: 91.2% [at 9.25 µM]

CCOC(CN1C(=O)[C@](CC(=O)Nc2ccc(C)cc2)(NC(=O)Nc2ccc(C)cc2)c2ccccc21)OCC
Potency [1]: 18600 nM (active) | Potency [2]: 14.8 µM (active)

CC(C)c1cc2c(c(O)c1O[C@@H]1O[C@H](CO)[C@@H](O)[C@H](O)[C@H]1O)CC1(O)CCC(O)C(C)(C)C1CC2 (stereo partly specified)
Potency [1]: inactive | Potency [2]: inactive
